Compounds without any hit were thinned out: in the full panel of roughly 83,000, 20% have a hit.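 96-well plates, one dose, 48 hours. Percent growth reported; active if below 10.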 Activity calls are given as the source filed them.
Tests used:
Assay in all cases: NCI-60 one-dose screen, 48 h (100 = growth as untreated, 0 = no growth, -100 = all killed)
Details in all cases: 10 µM unless noted
DU-145 prostate = system: DU-145 prostate
K-562 leukemia = system: K-562 leukemia
MALME-3M melanoma = system: MALME-3M melanoma
MDA-MB-231 breast = system: MDA-MB-231 breast
SF-268 CNS = system: SF-268 CNS
SF-295 CNS = system: SF-295 CNS
SF-539 CNS = system: SF-539 CNS
UACC-257 melanoma = system: UACC-257 melanoma
HCT-15 colon = system: HCT-15 colon
HT29 colon = system: HT29 colon
SNB-75 CNS = system: SNB-75 CNS
SNB-19 CNS = system: SNB-19 CNS
PC-3 prostate = system: PC-3 prostate
SK-MEL-5 melanoma = system: SK-MEL-5 melanoma
UACC-62 melanoma = system: UACC-62 melanoma
LOX IMVI melanoma = system: LOX IMVI melanoma
SK-MEL-28 melanoma = system: SK-MEL-28 melanoma
RXF 393 renal = system: RXF 393 renal
M14 melanoma = system: M14 melanoma
U251 CNS = system: U251 CNS

Measured: growth

CCc1ccc(SC2c3ccc(N(CC)CC)cc3Oc3nc(N)c(C#N)c(N)c32)cc1 (stereo not drawn)
inactive: SNB-75 CNS 12.7%
active: DU-145 prostate -86.3% | K-562 leukemia 1.74% | MALME-3M melanoma -40.8% | MDA-MB-231 breast -83.8% | SF-268 CNS -24.3% | SF-295 CNS -76.2% | SF-539 CNS -94.1% | UACC-257 melanoma 6.57% | HCT-15 colon -88% | HT29 colon -54.6% | SNB-19 CNS -95.1% | PC-3 prostate -74% | SK-MEL-5 melanoma -97% | UACC-62 melanoma -32.7% | LOX IMVI melanoma -86.6% | SK-MEL-28 melanoma -18.7%

C=CCn1c(SCC(=O)Nc2ccc(C(=O)/C=C/c3ccc(C)cc3)cc2)nnc1-c1c[nH]c2ccccc12
inactive: DU-145 prostate 98.4% | K-562 leukemia 61.1% | MALME-3M melanoma 95% | MDA-MB-231 breast 89% | SF-268 CNS 79.4% | SF-295 CNS 66.9% | SF-539 CNS 90.9% | UACC-257 melanoma 112% | HCT-15 colon 71.5% | HT29 colon 101% | SNB-75 CNS 97.4% | SNB-19 CNS 87.5% | PC-3 prostate 66.5% | SK-MEL-5 melanoma 69.2% | UACC-62 melanoma 67.9% | LOX IMVI melanoma 20.9% | SK-MEL-28 melanoma 96%

Cc1nc(-c2ccccc2O)ccc1C(=O)N=Nc1c(O)[nH]c2ccc(Br)cc12
inactive: DU-145 prostate 113% | K-562 leukemia 113% | MALME-3M melanoma 85.4% | MDA-MB-231 breast 87.6% | SF-268 CNS 96.7% | SF-295 CNS 104% | SF-539 CNS 95.7% | UACC-257 melanoma 104% | HCT-15 colon 69.9% | HT29 colon 112% | SNB-75 CNS 93.7% | SNB-19 CNS 101% | PC-3 prostate 88.2% | SK-MEL-5 melanoma 96.9% | UACC-62 melanoma 91.6% | LOX IMVI melanoma 107% | SK-MEL-28 melanoma 101%

CCO/C=N/C1=C(C#N)C(c2ccc(F)cc2)c2sc3c(C)cccc3c2O1 (stereo not drawn)
inactive: DU-145 prostate 12.4% | K-562 leukemia 10.4% | MDA-MB-231 breast 17.8% | SF-268 CNS 38.3% | UACC-257 melanoma 69% | HCT-15 colon 11.9% | SNB-19 CNS 18.2% | PC-3 prostate 14.5% | UACC-62 melanoma 12.8% | SK-MEL-28 melanoma 56.2%
active: RXF 393 renal 0.223% | SF-295 CNS -6.89% | SF-539 CNS -10.1% | M14 melanoma 3.68% | HT29 colon 9.76% | SNB-75 CNS 8.13% | SK-MEL-5 melanoma 4.34% | LOX IMVI melanoma 9.65%

NC(N)=Nc1ccc(Oc2cccc(Nc3ccc(Cl)cc3)c2)cn1
active: DU-145 prostate -18.1% | K-562 leukemia -68.5% | RXF 393 renal 1.19% | SF-295 CNS -75.1% | HCT-15 colon -48.7% | HT29 colon 4.94% | U251 CNS -71.2% | PC-3 prostate -77.5% | LOX IMVI melanoma -96.9%
inactive: MDA-MB-231 breast 10.7% | SF-268 CNS 41.3% | SF-539 CNS 73.3% | UACC-257 melanoma 28.4% | M14 melanoma 42.2% | SNB-75 CNS 22.9% | SNB-19 CNS 23.8% | SK-MEL-5 melanoma 48.8% | UACC-62 melanoma 43.3% | SK-MEL-28 melanoma 49.4%

Cc1nn(-c2ccccc2)c2ncnc(N/N=C/c3ccccc3)c12
inactive: DU-145 prostate 91.2% | K-562 leukemia 78.5% | MDA-MB-231 breast 109% | RXF 393 renal 91.3% | SF-268 CNS 91.7% | SF-295 CNS 108% | SF-539 CNS 103% | UACC-257 melanoma 113% | M14 melanoma 103% | HCT-15 colon 85.4% | HT29 colon 89.1% | SNB-75 CNS 82.9% | SNB-19 CNS 84.4% | U251 CNS 85% | PC-3 prostate 85.2% | SK-MEL-5 melanoma 92.2% | UACC-62 melanoma 90.6% | LOX IMVI melanoma 105% | SK-MEL-28 melanoma 98.4%

C#C[C@]1(O)CC[C@H]2[C@@H]3CC=C4c5sc(-c6ccc(C)cc6)nc5CC[C@]4(C)[C@H]3CC[C@@]21C
inactive: DU-145 prostate 39.8% | HT29 colon 98% | SNB-19 CNS 10.9%
active: K-562 leukemia 6.37% | MDA-MB-231 breast 4.97% | RXF 393 renal -68.1% | SF-268 CNS 7.62% | SF-295 CNS -66.5% | SF-539 CNS -47.7% | UACC-257 melanoma -17.9% | M14 melanoma -49.9% | HCT-15 colon -2.81% | SNB-75 CNS -8.57% | U251 CNS 8.46% | PC-3 prostate -19.9% | SK-MEL-5 melanoma -75.7% | UACC-62 melanoma 2.15% | LOX IMVI melanoma -60.8% | SK-MEL-28 melanoma -57.2%

COc1cc2nc(Cl)nc(Nc3cccc(C4=Nc5c(N)nc(N)nc5NC(c5ccc(Cl)cc5)C4)c3)c2cc1OC (stereo not drawn)
inactive: DU-145 prostate 87.7% | MDA-MB-231 breast 72.9% | RXF 393 renal 73.6% | SF-268 CNS 84.2% | SF-539 CNS 89.3% | UACC-257 melanoma 87.3% | M14 melanoma 52.2% | SNB-75 CNS 89.9% | SNB-19 CNS 12.8% | PC-3 prostate 62.8% | SK-MEL-5 melanoma 70.6% | UACC-62 melanoma 92% | SK-MEL-28 melanoma 73.9%
active: K-562 leukemia -22% | SF-295 CNS -23.9% | HCT-15 colon -7.82% | HT29 colon 3.99% | U251 CNS -52.4% | LOX IMVI melanoma -52.3%

CC(C)(C)c1ccc(C(=O)Nc2sc3c(c2C(N)=O)CCC(O)C3)cc1 (stereo not drawn)
active: K-562 leukemia 6.74% | SF-295 CNS -1.38% | M14 melanoma -3.35% | HCT-15 colon 6.55% | HT29 colon 2.76% | LOX IMVI melanoma -70%
inactive: DU-145 prostate 58.6% | MDA-MB-231 breast 65.6% | RXF 393 renal 44.5% | SF-268 CNS 63.2% | SF-539 CNS 23.3% | UACC-257 melanoma 36.8% | SNB-75 CNS 98.1% | SNB-19 CNS 64.9% | U251 CNS 54% | PC-3 prostate 54.1% | SK-MEL-5 melanoma 38.5% | UACC-62 melanoma 39.4% | SK-MEL-28 melanoma 49.3%

O=C(CN1CCN(c2cc(=O)[nH]c3ccc(F)cc23)CC1)Nc1ccc(Cl)cc1
active: RXF 393 renal -3.61%
inactive: DU-145 prostate 78.1% | K-562 leukemia 78.8% | MDA-MB-231 breast 62.2% | SF-268 CNS 38.3% | SF-295 CNS 67.2% | SF-539 CNS 56.9% | UACC-257 melanoma 65% | M14 melanoma 85% | HCT-15 colon 79.3% | HT29 colon 100% | SNB-75 CNS 13% | SNB-19 CNS 21.3% | U251 CNS 42.6% | PC-3 prostate 78.6% | SK-MEL-5 melanoma 80.9% | UACC-62 melanoma 47.9% | LOX IMVI melanoma 75.2% | SK-MEL-28 melanoma 82.3%

C#C[C@]1(O)CC[C@H]2[C@@H]3CC=C4c5sc(-c6ccc7c(c6)OCO7)nc5CC[C@]4(C)[C@H]3CC[C@@]21C
active: RXF 393 renal -49.3% | SF-295 CNS -47.7% | SF-539 CNS -36.6% | M14 melanoma 6.34% | HT29 colon 8.04% | SNB-75 CNS -3.43% | PC-3 prostate -23.7% | UACC-62 melanoma -35.5% | LOX IMVI melanoma -40.1% | SK-MEL-28 melanoma -39.7%
inactive: DU-145 prostate 20.1% | K-562 leukemia 32.6% | MDA-MB-231 breast 51.8% | SF-268 CNS 51.7% | UACC-257 melanoma 17.7% | HCT-15 colon 10.5% | SNB-19 CNS 15.5% | SK-MEL-5 melanoma 50.5%

CCN1CCN(C(=O)[C@]23CCC(C)(C)C[C@H]2C2=CC[C@@H]4[C@@]5(C)Cc6c([nH]c7ccccc67)C(C)(C)[C@@H]5CC[C@@]4(C)[C@]2(C)CC3)CC1
inactive: DU-145 prostate 83.3% | MDA-MB-231 breast 74.1% | RXF 393 renal 75.9% | SF-268 CNS 90.1% | SF-295 CNS 91.9% | SF-539 CNS 94% | UACC-257 melanoma 88.2% | M14 melanoma 84.5% | HCT-15 colon 79.6% | HT29 colon 88.3% | SNB-75 CNS 87.3% | SNB-19 CNS 91.9% | U251 CNS 83.1% | PC-3 prostate 75.3% | SK-MEL-5 melanoma 97.3% | UACC-62 melanoma 94.8% | SK-MEL-28 melanoma 95.5%

Cc1nn(-c2ccccc2)c2ncnc(N/N=C/c3ccccc3O)c12
inactive: DU-145 prostate 21% | K-562 leukemia 15% | MDA-MB-231 breast 29.7% | HCT-15 colon 21.3% | HT29 colon 24.6% | SNB-19 CNS 17.5% | U251 CNS 11.2% | PC-3 prostate 25.9% | SK-MEL-28 melanoma 23.2%
active: RXF 393 renal -20.4% | SF-268 CNS 8.32% | SF-295 CNS 7.98% | SF-539 CNS -1.39% | UACC-257 melanoma 9.8% | M14 melanoma 0.329% | SNB-75 CNS 5.46% | SK-MEL-5 melanoma -70.2% | UACC-62 melanoma -11.2% | LOX IMVI melanoma 2.3%

O=C(CN1CCN(c2cc(=O)n(-c3ccccc3)c3ccccc23)CC1)Nc1nc(-c2ccccc2)cs1
inactive: DU-145 prostate 72.7% | K-562 leukemia 22.4% | MDA-MB-231 breast 62.6% | RXF 393 renal 76.9% | SF-268 CNS 79.2% | SF-295 CNS 66.7% | SF-539 CNS 77.1% | UACC-257 melanoma 48.5% | M14 melanoma 69.7% | HCT-15 colon 25.2% | HT29 colon 73% | SNB-75 CNS 71.6% | SNB-19 CNS 85.2% | U251 CNS 59.2% | PC-3 prostate 32.5% | UACC-62 melanoma 63.9% | LOX IMVI melanoma 49.4% | SK-MEL-28 melanoma 71.2%
active: SK-MEL-5 melanoma 5.29%

O=C(CN1CCN(c2cc(=O)n(-c3ccccc3)c3ccccc23)CC1)Nc1nc(-c2ccc(Cl)cc2)cs1
active: SK-MEL-5 melanoma 5.1%
inactive: DU-145 prostate 61.6% | K-562 leukemia 24.2% | MDA-MB-231 breast 74.7% | RXF 393 renal 67% | SF-268 CNS 54.5% | SF-295 CNS 62.6% | SF-539 CNS 76.1% | UACC-257 melanoma 28% | M14 melanoma 55.1% | HCT-15 colon 39.7% | HT29 colon 63.8% | SNB-75 CNS 67.5% | SNB-19 CNS 64% | U251 CNS 63.8% | PC-3 prostate 35% | UACC-62 melanoma 61.5% | LOX IMVI melanoma 58.4% | SK-MEL-28 melanoma 69.2%

CC(C)(C)c1ccc(CC(=O)Nc2sc3c(c2C(N)=O)CCC(=O)C3)cc1
inactive: DU-145 prostate 26.4% | SF-268 CNS 26% | SF-295 CNS 10.1% | SNB-75 CNS 23% | SNB-19 CNS 22.8% | U251 CNS 14.9% | PC-3 prostate 13.1%
active: MDA-MB-231 breast -20.2% | RXF 393 renal -12.5% | SF-539 CNS -36.4% | UACC-257 melanoma -10.8% | M14 melanoma 7.16% | HCT-15 colon -19.5% | HT29 colon 3.3% | SK-MEL-5 melanoma -76% | UACC-62 melanoma -32.8% | LOX IMVI melanoma -3.55% | SK-MEL-28 melanoma 5.18%
